Assay outcomes as filed in PubChem.
Pf growth 96h = Primary qHTS for delayed death inhibitors of the malarial parasite plastid, 96 hour incubation; P. falciparum luciferase reporter growth, 96 h; 6.9% of 320,000 active; Potency, µM (series often up to 28.7 µM), most hits filed as inhibitors
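Cell-based qHTS: luciferase-tagged P. falciparum in erythrocytes (2% hematocrit, 0.05% parasitemia final) incubated with compounds for 96 hours, 37 C, 5% CO2; luciferase detection reagent then added and luminescence measured.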
AMA1-RON2 inh = qHTS for Inhibitors of AMA1-RON; Towards Development of Antimalarial Drug Lead: Primary Screen | Plasmodium falciparum AMA1 (3D7) - RON2 peptide interaction | AlphaScreen AMA1-biotinylated RON2 peptide binding | Potency, µM (top dose mostly 58.2 µM), hits mostly inhibitors | 0.2% of 360,000 active; further: nearly all actives have a fitted effect of over 45% in size
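AMA1 (3D7) with his tag at 25 nM final met compounds first, then biotinylated RON2 peptide at 25 nM; detection used donor plus acceptor beads, 10 µg/mL apiece, read by AlphaScreen after 30 min at room temperature.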
Pf growth 48h = Primary qHTS for delayed death inhibitors of the malarial parasite plastid, 48 hour incubation | P. falciparum luciferase growth in erythrocytes, 48 h | Potency, µM (titrated, usually from 28.7 µM), most hits filed as inhibitors | 5.9% of 310,000 active | AID 504832, 2011
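Luciferase-expressing parasites in RBCs, 2% Hct / 0.1% parasitemia final; RPMI 1640 + 0.5% Albumax; 37 C, 5% CO2, one generation; luminescence read-out, lower signal = inhibition.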
Sm TGR block = qHTS Assay for the Inhibitors of Schistosoma Mansoni Peroxiredoxins | Schistosoma mansoni thioredoxin glutathione reductase (TGR), Q962Y6 | purified TGR, DTNB reduction, TNB absorbance 405 nm | Potency, µM (doses to about 114 µM), most hits filed as inhibitors | 3% of 360,000 active; further: nearly all actives have a fitted effect of over 60% in size
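TGR 20 nM + NADPH 100 uM (dispensed conc.), cpd preinc 15 min RT; start with NADPH (500 uM addition) then DTNB (15 mM addition). Kinetic TNB absorbance, 405 nm filter. Four-parameter Hill fit across titration.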
NS1 function inh = qHTS Assay for Inhibitors of Influenza NS1 Protein Function | AID 2326, 2010 | 0.4% of 270,000 active | Potency, µM (series often up to 46.1 µM); calls by dose curve; further: actives are rising curves; nearly all actives have a fitted effect of over 50% in size
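In this qHTS, NS1 from influenza A is expressed in budding yeast, where it slows growth. Cells are switched from glucose to 2% galactose medium (pH 6.0, -URA), treated with compound, and growth recovery is read at OD600.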
Of the large screens only hits and unclear results are named; the others gave an inactive call. Most compounds without a hit are left out; they make up all but 11% or so of the library. Unless noted, the call rests on the fitted dose curve; in most records, active means well fitted curve in the direction sought with a large enough effect; inconclusive means small, poorly fitted or top-dose-only effect, or another doubt; inactive means no such curve, though single readings can be large; an effect the other way counts as inactive or inconclusive.

CC(NS(=O)(=O)c1ccccc1)C1CC2CCC1C2 (centres undefined)	none (no result: Pf growth 96h, Pf growth 48h, Sm TGR block, NS1 function inh)
CCOC(=O)N1CCN(C(=O)C2CCN(S(=O)(=O)c3ccc(OCC)cc3)CC2)CC1	none
COc1ccc(-n2c(C)cc(C(=O)CN3C(=O)NC4(CCCc5sccc54)C3=O)c2C)cc1 (centres undefined)	Pf growth 96h 4.7µM, Pf growth 48h inconclusive
COc1ccc2nc(S(=O)Cc3ncc(C)c(OC)c3C)[nH]c2c1 (centres undefined)	Pf growth 96h 3.3µM, Pf growth 48h 12µM
Cc1ccc(C(=O)C(C)OC(=O)c2cc(=O)[nH]c3ccccc23)cc1 (centres undefined)	AMA1-RON2 inh inconclusive (no result: NS1 function inh)
COC(=O)c1cn(CC(C)n2c(=O)c3ccccc3n2Cc2cc(C(C)C)no2)nn1 (centres undefined)	none (no result: Pf growth 96h, Pf growth 48h, Sm TGR block, NS1 function inh)
O=C(NCc1ccco1)c1ccc(-c2ccc(Cl)cc2)o1	none (no result: NS1 function inh)
Cc1cc(C)cc(NC(=O)c2ccc3c(c2)nnn3C2CCCC2)c1	none (no result: Pf growth 96h, AMA1-RON2 inh, Pf growth 48h, NS1 function inh)
Cc1onc(C(=O)N2CCN(C(c3ccccc3)c3ccccc3)CC2)c1[N+](=O)[O-]	Pf growth 96h inconclusive, Pf growth 48h inconclusive
COC(=O)c1cnc(SC)nc1C	AMA1-RON2 inh 2.82µM
COc1ccc(S(=O)(=O)O/N=C2\CCSc3ccc(C)cc32)cc1	Pf growth 96h inconclusive, Pf growth 48h 2.94µM
Nn1c(SCC(=O)Nc2cc(C(F)(F)F)ccc2Cl)nncc1=O	Pf growth 96h inconclusive, Pf growth 48h 12µM
C=CCn1c(O)c(N=NC(=S)Nc2cccc(C)c2)c2ccccc21	Pf growth 48h 1.9µM, NS1 function inh inconclusive
CC(C)C(=O)NC(=S)Nc1ccc(S(=O)(=O)NC2CCCCC2)cc1	Pf growth 96h 16.5µM, Sm TGR block inconclusive
COc1ccc(/C=C2/C(=O)NC(=O)N(c3ccccc3)C2=O)cc1CN1C(=O)c2ccccc2C1=O	Sm TGR block inconclusive
O=C(O)CCC(=O)CCC(=O)c1ccccc1	Pf growth 96h inconclusive, Sm TGR block 45µM
Cc1cc2c3c(c1)C1(C(=O)N3C(C)(C)CC2C)C(C#N)=C(N)Oc2n[nH]c(C)c21 (centres undefined)	Pf growth 48h 12µM (no result: Pf growth 96h)
O=S1(=O)CCOCCCN1Cc1ccccc1F	none
CCOc1ccc(C(=O)c2oc3ccccc3c2NC(=O)c2cc(-c3ccccc3)on2)cc1	none (no result: Pf growth 96h, AMA1-RON2 inh, Pf growth 48h, NS1 function inh)
COCC(=O)Nc1ccc(Br)cc1C	Pf growth 96h 5.9µM (no result: NS1 function inh)
CC(C)(C)N1C(=O)[C@H]2[C@@H](c3ccc(Br)cc3)N3C(=O)N(c4cccc(F)c4)C(=O)[C@@]3(Cc3ccccc3)[C@H]2C1=O	Pf growth 96h 4.7µM, Pf growth 48h 5.2µM (no result: NS1 function inh)
CCN(CC)S(=O)(=O)c1cc(NC(=O)CN2CCN(c3ccccn3)CC2)ccc1C	Pf growth 96h inconclusive, Pf growth 48h inconclusive
CCOc1ccc(NC(=O)C2C3C=CC4(O3)C2C(=O)N(Cc2cccnc2)C4C(=O)NC2CCCCC2)cc1 (centres undefined)	Pf growth 96h inconclusive
Clc1cccc(-c2ccc(CNCc3ccccn3)o2)c1	Pf growth 96h inconclusive, Sm TGR block 13µM
CCOC(=O)C1=c2/c(=C/c3ccncc3)c(N)c(C(=O)OC)n2C(=O)C(c2ccncc2)S1 (centres undefined)	none
CC(C)NC(=O)c1ccccc1NC(=O)C1COc2ccccc2O1 (centres undefined)	Pf growth 48h 10µM
CCOC(=O)Cn1c(=O)n(-c2cccc(Cl)c2)c2nc(-c3ccccc3Cl)nc(C(N)=O)c21	none (no result: Pf growth 96h, AMA1-RON2 inh, Pf growth 48h, NS1 function inh)
S=C(c1ccc2c(c1)OCO2)N1CCCCCC1	Pf growth 96h 12µM (no result: Pf growth 48h)
COCc1cc(CN(C)C(=O)C2CCC(=O)N(Cc3cccc(OC)c3)C2)[nH]n1 (centres undefined)	Pf growth 96h 9.3µM
Nn1c(SCC(=O)Nc2ccc(S(N)(=O)=O)cc2)nnc1C(F)(F)F	none
COc1ccc(CNC(=O)c2ccc3c(c2)N(Cc2ccccc2F)C(=O)c2ccccc2S3=O)cc1 (centres undefined)	none (no result: Pf growth 96h, AMA1-RON2 inh, Pf growth 48h, NS1 function inh)
O=C(NCc1ccco1)C(c1ccc(F)cc1)N(Cc1cccnc1)C(=O)Cn1nnc2ccccc21 (centres undefined)	Pf growth 96h inconclusive, Pf growth 48h inconclusive, Sm TGR block inconclusive
Cc1ccc(-c2nc(C#N)c(NCc3ccco3)o2)cc1	Pf growth 96h 11.7µM
Cc1sc2ncn(CC(=O)Nc3c(F)cccc3F)c(=O)c2c1S(=O)(=O)N1CCC(C)CC1	none (no result: NS1 function inh)
CC1=C(C#N)c2nc(N)c(C#N)c(C)c2/C1=C\c1ccc(-c2ccccc2C(=O)O)o1	Pf growth 96h inconclusive, Sm TGR block 25.1µM (no result: NS1 function inh)
O=C(COc1ccc(Br)cc1CNCCCN1CCOCC1)Nc1ccccc1	Pf growth 96h 2.9µM, Pf growth 48h 3.7µM
C=CCn1c(SCC(=O)NC(=O)NCCC)nnc1C1CCCCC1	Pf growth 96h inconclusive, Pf growth 48h inconclusive
COc1ccc(C(=O)Nc2ccccc2C(=O)N/N=C/c2ccncc2)cc1OC	none
O=C(COc1cccc2c1CCN(Cc1ccccc1F)C2=O)N1CCCCC1	Pf growth 96h inconclusive, Pf growth 48h inconclusive, Sm TGR block 89µM (no result: NS1 function inh)
CCOc1ccc(C2NC(=O)c3c(COC)cc(C)nc3N2Cc2ccccc2)cc1OC (centres undefined)	none (no result: Pf growth 96h, AMA1-RON2 inh, Pf growth 48h, NS1 function inh)
Cc1ccccc1NC(=O)CSc1nnc(C)c2ccccc12	none
CCC(C)NC(=O)c1ccccc1NC(=O)C1COc2ccccc2O1 (centres undefined)	Pf growth 96h inconclusive, Pf growth 48h 1.2µM
Cc1ccc(CCN2CC(C(=O)NCCN3CCOCC3)CC2=O)cc1 (centres undefined)	Pf growth 96h 11.7µM
CCN(CC)S(=O)(=O)c1ccc(F)c(C(=O)NCCC(C)C)c1	Pf growth 96h 4.15µM
Cn1c(=O)n(C/C=C/c2ccccc2)c(=O)c2c1nc1n2CCCN1Cc1ccccc1	Pf growth 96h 15µM, AMA1-RON2 inh inconclusive, Pf growth 48h 13µM, NS1 function inh inconclusive
O=C(O)CCS(=O)(=O)c1nc(-c2cccs2)cc(C(F)(F)F)n1	Pf growth 96h inconclusive, Sm TGR block 50.1µM (no result: Pf growth 48h)
O=C(COc1cc(F)ccc1[N+](=O)[O-])Nc1ccc(N2CCCCC2)cc1	AMA1-RON2 inh inconclusive, Pf growth 48h inconclusive (no result: NS1 function inh)
Cc1ccc2nc(-c3ccc(O)cc3)oc2c1	Pf growth 96h inconclusive
CC(=O)Nc1cccc(NC(=O)c2c(-c3ccccc3Cl)noc2C)c1	none
CCN(CC)S(=O)(=O)c1cc(NC(=O)CO/N=C(\N)c2ccccc2Cl)ccc1C	Pf growth 96h inconclusive, Pf growth 48h inconclusive (no result: NS1 function inh)
O=C1CN(C(=O)CSc2nnc(Nc3ccccc3)s2)c2ccccc2N1	Pf growth 96h inconclusive
CCN(CC)CCSc1nnc2c3cc(F)ccc3n(Cc3ccccc3)c2n1	none (no result: Pf growth 48h)
